Our source for the binding signal values is article PMC7819943, “Rice protein-binding microarrays: a tool to detect cis-acting elements near promoter regions in rice”.

The full ranking holds about 68,000 sequences; the median of “fluorescence intensity (a.u.)” is about 9,100, and the highest 2% start at about 16,000. Many of the other results were omitted from the sample, so the highest values are more common in it than they were.

OsWRKY34, sequence (Q0JBA9 entry or part of it): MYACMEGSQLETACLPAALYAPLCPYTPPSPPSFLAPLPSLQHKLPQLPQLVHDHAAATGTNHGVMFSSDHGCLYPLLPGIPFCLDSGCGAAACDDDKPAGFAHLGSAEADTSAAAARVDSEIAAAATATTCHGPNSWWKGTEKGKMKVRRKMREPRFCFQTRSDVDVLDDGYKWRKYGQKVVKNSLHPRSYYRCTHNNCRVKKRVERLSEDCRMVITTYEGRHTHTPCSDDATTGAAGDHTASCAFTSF

The target in the assay is OsWRKY34 (Oryza sativa, UniProt Q0JBA9 1-250). Nature of the assay: protein-binding microarray (RPBM); PBS, 2% BSA, 51.3 ng/ul salmon testes DNA, 50 uM zinc acetate, 200 nM TF, 25 C, 1 h; high values mean tight binding. Conditions: protein: recombinant; tags: N-terminal polyhistidine and DsRed monomer fusion (pET32a); label: CyDye5-dUTP incorporated in the synthesized complementary strand; 3' TTTTT single-stranded linker to array surface; dsDNA, one strand shown. The method, boiled down:
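Binding signal is defined as the fluorescence intensity of each feature in arbitrary units, read on an Axon 4000B scanner. Transcription factors with N-terminal polyhistidine and DsRed fusions came from E. coli BL21-CodonPlus and were purified on Ni–NTA. They were incubated at 200 nM for 1 h at 25 °C on a custom Agilent array that had been made double-stranded with Cy5-dUTP, with 50 µM zinc acetate present, and the array was washed.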
For the sequence “AATAGCCTCGTCCCTGTAAACTCCCAATCCCTTTTTAAAACGGAGTCACCTAGTGCAG”, the binding signal is 8420 fluorescence intensity (a.u.). Next, “GGAGATCCTGAGGCAGCGGGGAGAGGGGAGGTGGGCGATGCGGAGTCACCTAGTGCAG”: 10500 fluorescence intensity (a.u.). “GTTCATTTTCATGTTATTTTTCATGTAACTACATTATTATCGGAGTCACCTAGTGCAG”: the binding signal was 8990 fluorescence intensity (a.u.).

Turning to “TTCATGGAACATTCACGTGGATCATTCTCTCTCTCTCTCTCGGAGTCACCTAGTGCAG”, the binding signal is 8100 fluorescence intensity (a.u.). Turning to “TGGCTCCTTTTAAGTTATTCTTCCCAAACAGACATGATTTCGGAGTCACCTAGTGCAG”, the binding signal was 8660 fluorescence intensity (a.u.). Next, “GACTTGATTTTTTTTCTTAATTTGACCTTTTAATTTCAAACGGAGTCACCTAGTGCAG”: 8080 fluorescence intensity (a.u.); “GTTGGGGTGGAGGGCTGCTCCAGGTGAGAGGGCTGGGCATCGGAGTCACCTAGTGCAG”: 9900 fluorescence intensity (a.u.).

For “CCTGTTTTTTGTTTTTGGTGGTGGTTCCGTCTCGGTTAATCGGAGTCACCTAGTGCAG”, the binding signal was 9840 fluorescence intensity (a.u.). Next, “TCCCCACCTGTCAGTACTTATGTTTTGACTTTTTGACCCACGGAGTCACCTAGTGCAG”: 14300 fluorescence intensity (a.u.). Next, “GTTTGCATGTTAAGCTTTAGGATTTGGTGGGTTATAATTTCGGAGTCACCTAGTGCAG”: 10800 fluorescence intensity (a.u.); “CGCGCCCACCAGTCCACTCACGCGGTCACTCTCCTCCAGTCGGAGTCACCTAGTGCAG”: 8140 fluorescence intensity (a.u.). In the case of “CTCTCTGTGTGTGTGTTTGCTTTCTTGGGCTGTATCGACTCGGAGTCACCTAGTGCAG”, the binding signal was 11800 fluorescence intensity (a.u.). The result for “CCCATTCTTTCACTTTTGACCTTTTTTTATCATTTTGTTTCGGAGTCACCTAGTGCAG” reads 9510 fluorescence intensity (a.u.); that for “GGGGTTTGCTATTCTGGCTCTCTATTAAGCTCATAAAAAACGGAGTCACCTAGTGCAG”, 23500 fluorescence intensity (a.u.); that for “GATTGACTTGCCAAACATTTTACATGCGTTTATTGTACCACGGAGTCACCTAGTGCAG”, 9920 fluorescence intensity (a.u.). As to “AACGGTCAAATATGTGCTAAAAAGTCAACGGTGTCAAATACGGAGTCACCTAGTGCAG”, the binding signal was 11300 fluorescence intensity (a.u.). Regarding “GCCTGGCGCGCCTCTCCTGCTCTGTTGGACCGCCGCGCCCCGGAGTCACCTAGTGCAG”, the binding signal is 12000 fluorescence intensity (a.u.).

Consider “CGCGAGACAATCTAGCCGTTCTTCATTTTTTTCGCTTTCCCGGAGTCACCTAGTGCAG”, for which the binding signal was 9240 fluorescence intensity (a.u.).

As to “GGGTGAGTAATATCTGGTTTTTGGGTTTAGGGCGGTAATTCGGAGTCACCTAGTGCAG”, the binding signal is 17700 fluorescence intensity (a.u.).

Regarding “GGTGTGATATATCTGGTTTTGTGGTTCGGTGGGGTAATTCCGGAGTCACCTAGTGCAG”, the binding signal was 22000 fluorescence intensity (a.u.).

Consider “GCTAGCTGGATTGGTGGGTGGGCGCGTCAAGAAGGGGATGCGGAGTCACCTAGTGCAG”, for which the binding signal is 9830 fluorescence intensity (a.u.). Next, “GGCCTGGAGCTCAGTCAAACAGTTTCAGCTCAGCTCTATCCGGAGTCACCTAGTGCAG”: 8520 fluorescence intensity (a.u.); “TTGTGTATTGGTGCTGTCGGTGCATGGGTGGTGGTTTTTTCGGAGTCACCTAGTGCAG”: 20700 fluorescence intensity (a.u.). The result for “AAACTTAGCAAGAGCTCTGACCTATTGGAAAATTTTCTTTCGGAGTCACCTAGTGCAG” reads 9480 fluorescence intensity (a.u.); that for “GTTGACTTTTTGATTAACGTTTGACCATTCGTTTTATTCACGGAGTCACCTAGTGCAG”, 9480 fluorescence intensity (a.u.). Regarding “ATAAGACGAACGGTCAAATATGTGCTAAAAAGTCAACGGTCGGAGTCACCTAGTGCAG”, the binding signal was 16400 fluorescence intensity (a.u.).

“CGGGTGGGGATGGGCTGGATCTGGATTGATTGGGAGTGTTCGGAGTCACCTAGTGCAG”: the binding signal is 15200 fluorescence intensity (a.u.). As for “CCAAGACCGCACCCGTATAAAGCCGCAGACCTCTCTCTCCCGGAGTCACCTAGTGCAG”, the binding signal is 10100 fluorescence intensity (a.u.). Take “GAGCTTCCTATCGCGCCGCCGCGTGCGTACGTGTTTGATCCGGAGTCACCTAGTGCAG”: the binding signal is 11000 fluorescence intensity (a.u.). Next, “GTATAGGGGAGAGGGTGGGCGGGTGATCACTGGGTGGGTGCGGAGTCACCTAGTGCAG”: 12200 fluorescence intensity (a.u.); “GGGTTGAGATGGGAGTAGAGGGGAGTGAGGTGGAAGAAGACGGAGTCACCTAGTGCAG”: 8360 fluorescence intensity (a.u.); “GCAATTTTTTACGCCCACACGACTGTCCGAGAGCAATATGCGGAGTCACCTAGTGCAG”: 8170 fluorescence intensity (a.u.). With “TTCCTAAATATTTACGACGTTGACTTTTTTAAAAATGTTTCGGAGTCACCTAGTGCAG”, the binding signal was 20100 fluorescence intensity (a.u.). Next, “AAGATCTCCCAGGCCTCGTGTTTTACGTCAACTGGTTGTACGGAGTCACCTAGTGCAG”: 8270 fluorescence intensity (a.u.); “AGAGGGAGTATTATGTTTATGCTTTTAATTTTTCACTTTGCGGAGTCACCTAGTGCAG”: 9150 fluorescence intensity (a.u.). The result for “ACGCCGTTGACTTTTTAAAATATGTTTGACCGTTTATCTTCGGAGTCACCTAGTGCAG” reads 45700 fluorescence intensity (a.u.); that for “ACTTCCAAGTCTTCGACCGCGACACTCCTTACCCGCACGCCGGAGTCACCTAGTGCAG”, 8570 fluorescence intensity (a.u.); that for “GTTTTTGTGCTTGGTGGTGGTGGTGGGTGATTTGCAGGGGCGGAGTCACCTAGTGCAG”, 31700 fluorescence intensity (a.u.).

Regarding “CCCACACTTCTCCCGTTCTCCTGGAGGAAGACGACACCCACGGAGTCACCTAGTGCAG”, the binding signal is 8150 fluorescence intensity (a.u.). Next, “AGTCAGTGACATCTATCTTTTCATCGATGTGTCTATTGCCCGGAGTCACCTAGTGCAG”: 8640 fluorescence intensity (a.u.); “ATACATTTATTCCTTCTTAGAGTCACTACTCTTCATTGAACGGAGTCACCTAGTGCAG”: 8060 fluorescence intensity (a.u.); “CTTATACATTGGGTTGAGGGTTTTTTTGGTTGAGTTCGGCCGGAGTCACCTAGTGCAG”: 9220 fluorescence intensity (a.u.).

“TCGAGGAGTGGATGGACGGATGGGTGGGTCATCACTGGTCCGGAGTCACCTAGTGCAG”: the binding signal was 8840 fluorescence intensity (a.u.). Turning to “TCTCTTCGCTCTGCCCACTTGCTAAACCATACCGGCGATACGGAGTCACCTAGTGCAG”, the binding signal was 9960 fluorescence intensity (a.u.).
